# A number with no mark means an inactive call.
# Test: MM1S myeloma cell viability, profiling panel, resazurin fluorescence, basal, 24 h, PK04 Diversity Set (AID 1174);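 note: MM1S multiple myeloma cell line; test concentration not given here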
# Conditions: higher = more signal, called active from +8 up or from −8 down
row,SMILES,z-score
1,COCCOC(=O)N1C(=O)[C@@]2(c3cc(C#CCNC(N)=O)ccc31)[C@H](C(=O)N1CCc3cc(OC)c(OC)cc3C1)[C@H]1C(=O)O[C@H](c3ccccc3)[C@H](c3ccccc3)N1[C@@H]2c1ccc(OCCO)cc1,0.761
2,CCOC(=O)C1=CC[C@@H](c2ccccc2)N(S(=O)(=O)c2ccc(C)cc2)[C@H]1C(=O)OCC,-0.424
3,O=C(CS)NCCCCCCNC(=O)[C@@H]1C[C@@H]2C(=O)N3CCC[C@H]3C(=O)N2[C@@H]1c1ccc(O)cc1,0.357
4,CCOC(=O)C1=CCC(c2ccc([N+](=O)[O-])cc2)N(S(=O)(=O)c2ccc(C)cc2)C1 (stereo not given),-1.1
5,COCCOC(=O)N1C(=O)[C@@]2(c3cc(C#CCNC(N)=O)ccc31)[C@H](c1ccc(O)cc1)N1[C@H](c3ccccc3)[C@H](c3ccccc3)OC(=O)[C@H]1[C@@H]2C(=O)Nc1nc2ccccc2s1,1.38
6,O=c1cccc(CCc2ccccc2)o1,-0.0074
7,O=C1N(CCS(=O)(=O)c2ccccc2)Cc2ccccc2[C@H]2OC(c3ccc(OCCCO)cc3)=N[C@@]12CCS(=O)(=O)c1ccccc1,0.935
8,CN(C)C(=O)[C@@]1(CCC(=O)OC(C)(C)C)N=C(c2ccc(OCCCO)cc2)O[C@H]1c1ccccc1,-0.441
9,O=C1C2C=CC(C(O)c3ccc(-c4ccccc4)s3)N(n3cnnc3)C2C(=O)N1Cc1ccccc1 (stereo not given),-0.559
10,CC(C)C(O)C1C=CC2C(=O)N(c3ccccc3)C(=O)C2N1Nc1ccc(C#N)cc1 (stereo not given),-1.66

# From PubChem BioAssay
